ELG1 genotoxic = qHTS screen for small molecules that induce genotoxicity in human embryonic kidney (HEK293T) cells expressing luciferase-tagged ELG1; 330,000 tested, 1.3% active; HEK293T ELG1-luciferase reporter, luminescence, 16 h; AID 504466, 2011; Potency, µM (doses to about 46 µM), for the others: at the highest dose activity change, positive = activation, most hits filed as activators; further: % of control where 0% means no effect; nearly all actives have a fitted effect of over 60% in size
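After overnight (16 hr) compound treatment at 37 °C, ELG1-luciferase HEK293T cells were lysed with ONE-Glo; luminescence quantified 30 min later at room temperature.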
FLuc counter = qHTS profiling assay for firefly luciferase inhibitor/activator using purifed enzyme and Km concentrations of substrates (counterscreen for miR-21 project). purified FLuc, Km substrates, luminescence inhibition. Potency, µM (titrated, usually from 57.5 µM), inactives show top-dose activity change, negative = inhibition, hits mostly inhibitors. 360,000 tested, 6.9% active. AID 588342, 2011;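 further: plate controls were vehicle for no effect and reference inhibitor for full effect; nearly all actives have a fitted effect of over 55% in size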
Target sequence (P08659 whole entry, looked up): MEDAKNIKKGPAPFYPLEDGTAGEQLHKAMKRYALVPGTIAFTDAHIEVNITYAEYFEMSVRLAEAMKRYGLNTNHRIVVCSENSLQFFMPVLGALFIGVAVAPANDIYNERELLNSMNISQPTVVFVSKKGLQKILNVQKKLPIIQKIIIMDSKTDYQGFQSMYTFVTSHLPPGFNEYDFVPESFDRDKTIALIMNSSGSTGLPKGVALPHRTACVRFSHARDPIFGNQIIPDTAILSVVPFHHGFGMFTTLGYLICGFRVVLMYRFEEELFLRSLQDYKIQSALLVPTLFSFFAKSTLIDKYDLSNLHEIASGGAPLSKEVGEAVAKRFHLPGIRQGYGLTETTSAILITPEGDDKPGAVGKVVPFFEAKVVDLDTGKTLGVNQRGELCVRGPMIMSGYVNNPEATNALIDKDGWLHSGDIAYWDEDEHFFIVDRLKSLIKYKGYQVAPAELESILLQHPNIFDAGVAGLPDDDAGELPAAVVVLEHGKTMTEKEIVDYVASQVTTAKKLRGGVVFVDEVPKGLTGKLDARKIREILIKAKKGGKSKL
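Purified P. pyralis luciferase (10nM final) with 10uM D-luciferin and 10uM ATP (Km levels) in 50mM Tris acetate pH 7.5, 10mM Mg acetate, 0.01% Tween-20, 0.05% BSA; qHTS 6-point titration, ~60 µM downward; luminescence read.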
Luc counter = Counterscreen for Luciferase (Kinase-Glo TM) Inhibition. Potency, µM (highest dose often 38.3 µM), inactives show top-dose activity change, negative = inhibition, hits mostly inhibitors. 200,000 tested, 0.28% active. AID 1379, 2008. Kinase-Glo luciferase, ATP luminescence, 8 min; further: on the % scale 0 is the no-effect control and ±100 the full control effect; nearly all actives have a fitted effect of over 60% in size
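Kinase-Glo luciferase light output from ATP and luciferin was measured with 10 uM ATP, within the enzyme's linear range. Buffer: 50 mM imidazole pH 7.2, 50 mM KCl, 7 mM MgCl2, 0.01% Tween 20, 0.05% BSA; luminescence read after 8 min at ambient temperature.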
SMN2 splice enh = qHTS Assay for Enhancers of SMN2 Splice Variant Expression. HEK293 SMN2-luciferase splicing reporter, luminescence, 30-36 h. Potency, µM (series often up to 46.1 µM), for inactives: top-dose activity change, positive = activation, hits mostly activators. 210,000 tested, 2.8% active; further: % of control where 0% means no effect; nearly all actives have a fitted effect of over 55% in size
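HEK293 cells carry an SMN2 […]–luciferase reporter in which exon 7 inclusion puts luciferase in frame. Cells were plated 10-12 h before compound addition, then incubated 30-36 h at 37C. ONE-Glo luminescence was read; sodium butyrate at 4.5 mM final served as control.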
Rab9 prom act = qHTS Assay for Rab9 Promoter Activators; Huh7 Rab9 promoter-luciferase reporter, luminescence, 24 h; Potency, µM (series often up to 9.22 µM), inactives show top-dose activation, negative = inhibition, hits mostly activators; 320,000 tested, 2.8% active; further: % of control where 0% means no effect; nearly all actives have a fitted effect of over 60% in size
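Stable Rab9-luc Huh7, 1500 cells/well, 2 h settle; cmpd in DMSO, 24 h, 37 °C/5% CO2; luciferase reagent 10 min RT; luminescence.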
NPC1 promoter act = qHTS Assay for NPC1 Promoter Activators; Huh7 NPC1 promoter luciferase reporter, 24 h; Potency, µM (top dose mostly 9.22 µM), for the others: at the top dose activation, usual class: activators; 320,000 tested, 2.4% active; AID 485313, 2010; further: % of control where 0% means no effect; nearly all actives have a fitted effect of over 60% in size
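Stable NPC1-promoter luciferase Huh7 line; cpd (DMSO) 24 h, 37 °C, 5% CO2; Amplite luciferase reagent 10 min RT; luminescence readout. qHTS format.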
Starred values were filed as active, the others as inactive; [ ] = remark or other dose. A selection: hits, their analogues and other compounds. The true share with any hit is near 7.5%. The call rests on the fitted dose curve; in most records, active means well fitted curve in the direction sought with a large enough effect; inconclusive means small, poorly fitted or top-dose-only effect, or another doubt; inactive means no such curve, though single readings can be large; an effect the other way counts as inactive or inconclusive. Potency means the concentration at half of the fitted maximal effect.

COc1ccc(-c2nsc(SCC(=O)Nc3cc(C)on3)n2)cc1 was read as ELG1 genotoxic inconclusive, FLuc counter 2%, Luc counter 1%, SMN2 splice enh -4%, Rab9 prom act 12% and NPC1 promoter act 1%.
Screening CCCC(=O)N/C(N)=N/c1nc(C)c2cc(C)ccc2n1 returned ELG1 genotoxic 5%, FLuc counter 17µM*, Rab9 prom act 23% and NPC1 promoter act -9%.
For O=C1CN(C(=O)c2ccccc2F)C(c2ccc(F)cc2)c2cc(Br)ccc2N1 (stereo not drawn) the results were ELG1 genotoxic -5%, FLuc counter -1%, Rab9 prom act -1% and NPC1 promoter act -1%.
Screening Cc1ccc(NC(=O)Cn2c(O)c(N=NC(=O)c3cc4ccccc4cc3O)c3ccccc32)cc1 returned ELG1 genotoxic -3%, FLuc counter inconclusive, Luc counter -1%, SMN2 splice enh -44%, Rab9 prom act -8% and NPC1 promoter act 1%.
`O=C(Nc1noc2ccccc12)c1ccc(F)cc1` gave FLuc counter 2.1µM* and SMN2 splice enh inconclusive.
`Oc1ccc(-c2nc(-c3ccc(F)cc3)c(-c3ccncc3)[nH]2)cc1` gave ELG1 genotoxic -8%, FLuc counter -8%, Luc counter -3%, SMN2 splice enh -19%, Rab9 prom act -12%[46.1 µM] and NPC1 promoter act -16%[46.1 µM].
For c1ccc(-c2noc(-c3cccnc3)n2)cc1 the results were FLuc counter 9.5µM*, Luc counter -15% and SMN2 splice enh inconclusive.
For Cn1nccc1C(=O)N/N=C/c1ccccc1[N+](=O)[O-] the results were ELG1 genotoxic inconclusive, FLuc counter 13µM*, Rab9 prom act 2.8µM* and NPC1 promoter act 2.5µM*.
For Cc1ccc(OCCCC(=O)Nc2sc3c(c2C(N)=O)CCCC3)cc1 the results were FLuc counter inconclusive and SMN2 splice enh -18%.
For C(=N\Nc1ccccn1)/c1ccc(N2CCOCC2)cc1 the results were ELG1 genotoxic inconclusive, FLuc counter 6µM*, Luc counter -20%, SMN2 splice enh 13µM*, Rab9 prom act 2.8µM* and NPC1 promoter act 3.2µM*.
Screening COc1ccc(N2C(=S)NC3N2C(=S)NC3(C)c2ccccc2)cc1 (stereo not drawn) returned ELG1 genotoxic inconclusive, FLuc counter inconclusive, Luc counter 4%, SMN2 splice enh inconclusive, Rab9 prom act 4µM* and NPC1 promoter act 29%.
COc1ccc(Nc2cc(C)c3cc(NC(=O)COc4cccc(C)c4)ccc3n2)cc1 was read as FLuc counter -2%.
For COc1cccc2c1OC(=O)CC2c1ccc(C)cc1 (stereo not drawn) the results were Luc counter -2%[39.9 µM].
Screening C(#Cc1ccccc1)Cn1nnc2ccccc21 returned ELG1 genotoxic inconclusive, FLuc counter 17µM*, Luc counter -4%, SMN2 splice enh 22%, Rab9 prom act inconclusive and NPC1 promoter act inconclusive.
`COc1cc(SC)ccc1C(=O)Nc1ncc(C)s1` gave ELG1 genotoxic inconclusive, FLuc counter 0.13µM*, Luc counter -2%, SMN2 splice enh 1.3µM*, Rab9 prom act 0.45µM* and NPC1 promoter act inconclusive.
For CCOc1ccccc1NC(=O)N1CCC2(CC1)Oc1ccccc1C(=O)N2Cc1ccccc1F the results were FLuc counter -1% and SMN2 splice enh -23%.
For O=C(NNC(=O)c1ccccc1O)c1cccc(Br)c1 the results were ELG1 genotoxic 13%, FLuc counter 17µM*, Rab9 prom act 19% and NPC1 promoter act inconclusive.
`COc1cccc(C(=O)Nc2ccc(-c3nc4ccc(C)cc4s3)cc2)c1OC` gave FLuc counter -1%.
For Cn1ccc(C(=O)N/N=C/c2c[nH]c3ccccc23)n1 the results were ELG1 genotoxic inconclusive, FLuc counter 15µM*, Rab9 prom act inconclusive and NPC1 promoter act inconclusive.
`CCc1ccc(C(=O)COC(=O)c2ccc(-c3nnc(-c4ccccc4)o3)cc2)cc1` gave ELG1 genotoxic inconclusive, FLuc counter -4%, Luc counter -2%, SMN2 splice enh 7.9µM*, Rab9 prom act 0.56µM* and NPC1 promoter act 0.89µM*.
`Cc1ccc(C2c3c(-c4ccccc4O)n[nH]c3C(=O)N2CCc2ccccc2)cc1` (stereo not drawn) gave FLuc counter 4% and SMN2 splice enh -114%.
For Cc1ccc(-c2cc(C(=O)Nc3cccnc3)c3ccccc3n2)s1 the results were ELG1 genotoxic -10%, FLuc counter 9.5µM*, Rab9 prom act 7% and NPC1 promoter act 13%.
`O=C(COc1ccc(S(=O)(=O)NCc2ccccc2)cc1Cl)NCc1ccncc1` gave ELG1 genotoxic -3%, FLuc counter -2%, Rab9 prom act inconclusive and NPC1 promoter act -1%.
O=C(O)CCSc1nnc(-c2ccc3c(c2)OCO3)o1 was read as ELG1 genotoxic -3%, FLuc counter 13µM*, Luc counter -20%, SMN2 splice enh -29%, Rab9 prom act -10% and NPC1 promoter act -10%.
Screening Cn1nc(C(=O)NCc2ccc(F)cc2)c2ccccc2c1=O returned ELG1 genotoxic 4%, FLuc counter 10%, Luc counter -7%, SMN2 splice enh 18µM*, Rab9 prom act -6% and NPC1 promoter act -4%.
For CCC(=O)Nc1nc2nc(-c3ccccc3)cc(=O)n2[nH]1 the results were ELG1 genotoxic 0%, FLuc counter inconclusive, Rab9 prom act 7% and NPC1 promoter act 1%.

Screening results (PubChem)
